Screening results as filed in PubChem.
CCT chaperon mod = High-Throughput Screening for Modulators of Cytosolic Chaperonin Activity | purified chaperonin ATPase assay, HTRF ADP detection, 30 min | activity change, % (concentration not given with the values), hits read low | 360,000 tested, 0.3% active; in the data active = activity change below about -30%
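Enzyme 40 or 20 nM (batch-dependent) in Tris pH 7.4/KCl/MgCl2/DTT; cpd 76 uM single point; ATP 10 uM; 30 min 37 °C; Transcreener ADP HTRF detection, 30 min RT; ratio 665/615.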
TCR activator = Activators of T cell receptors: qHTS campaign; primary human leukocytes, anti-CD3, IL-2 HTRF, 48 h; Potency, µM (top dose mostly 9.22 µM), hits mostly activators; 330,000 tested, under 10 active; AID 504894, 2011
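Primary human leukocytes receive a-CD3 beads and test compound and are incubated 48 hr. Secreted IL-2 is then assayed by HTRF, measuring 665nm acceptor emission after 320nm excitation of the europium donor.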
AT treatment = qHTS Assay for Identifying a Potential Treatment of Ataxia-Telangiectasia; F2112 A-T fibroblasts, KAP-1 phosphorylation AlphaLISA; neocarzinostatin DNA damage 30 min before lysis; Potency, µM (doses to about 57.5 µM), actives largely listed as activators; 320,000 tested, 0.19% active; note: nearly all actives have a fitted effect of over 45% in size
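hTERT-immortalized A-T patient fibroblasts (F2112), 500 cells/well in OPTI-MEM, 1% FBS, got compounds for 60 min, then NCS for 30 min at 37C. Lysates were then assayed for phospho-KAP-1 by AlphaLISA (anti-pKAP1 donor, anti-KAP1 acceptor beads), 6 hr at 25C.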
Nrf2 ARE act = qHTS of Nrf2 Activators | Potency, µM (highest dose often 46.1 µM), usual class: activators | AREc32 ARE-luciferase reporter (MCF7-derived line), luminescence, 24 h | 410,000 tested, 0.31% active; note: nearly all actives have a fitted effect of over 65% in size
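AREc32_Fluc, 1000 cells/well, OPTI-MEM + 5% FBS, o/n 37 deg C 5% CO2; 23 nL cpd by pin tool, 24 hr; Steady-Glo 30 min RT, luminescence.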
A549 tox = Nrf2 qHTS screen for inhibitors: counterscreen for cytotoxicity. A549 ARE-Fluc cells, CellTiter-Fluor viability, 18-24 h. Potency, µM (doses to about 46 µM), hits mostly inhibitors. 390,000 tested, 0.16% active
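A549 ARE-Fluc cells in 5% FBS OPTI-MEM, 5000 cells/well, rested 2 h then exposed to compounds in concentration-response for 18-24 h at 37 °C. Viability by CellTiter-Fluor fluorescence (Ex 405/Em 525) after 30 min; luciferase luminescence (BugLite, 15 min, RT) read afterwards.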
Nrf2 inh = Nrf2 qHTS screen for inhibitors; A549 ARE-Fluc reporter, luciferase luminescence, 18-24 h; Potency, µM (series often up to 46 µM), most hits filed as inhibitors; 360,000 tested, 2.1% active; note: nearly all actives have a fitted effect of over 60% in size
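Cells were seeded and rested 2 h, then exposed to compounds for 18-24 h. CellTiter-Fluor was read first as a viability measure. BugLite was added 15 min before the final luminescent read of ARE-luciferase activity in A549 cells.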
Large screens that a line does not name were inactive. In the library only some 2.6% were active in any assay of this set; here they are far more common. Unless noted, calls come from the whole dose curve; as a rule, active = well fitted curve in the direction sought with a large enough effect; inconclusive = small, poorly fitted or top-dose-only effect, or another doubt; inactive = no such curve, though single readings can be large; an effect the other way counts as inactive or inconclusive.

Cc1c(CCNC(=O)c2ccc(Br)o2)sc2nc(-c3ccc(F)cc3)nn12	none (no result: CCT chaperon mod, TCR activator, AT treatment, Nrf2 inh)
COc1ccc(-n2nc3c(N4CCC(C(=O)NCc5cccc(F)c5)CC4)nnc(C)c3c2C)cc1	A549 tox inconclusive, Nrf2 inh inconclusive (no result: CCT chaperon mod, TCR activator, AT treatment)
CN1C(=O)c2[nH]nc(-c3ccc(F)cc3)c2C1c1cccc(O)c1 (stereo not given)	none (no result: CCT chaperon mod, TCR activator, AT treatment)
Cc1cc(O)c(C(=O)/C=C/c2ccccc2O)c(=O)o1	none
CC(C)C[C@@H](CN1CCCC1CN1C(=S)NC[C@@H]1Cc1ccc(O)cc1)N1C[C@H](Cc2ccc(O)cc2)N(CC2CCCCCC2)C1=S (stereo not given in full)	Nrf2 inh 21µM (no result: AT treatment)
Cc1ccc(S(=O)(=O)CCC(=O)Nc2nc(-c3ccccn3)cs2)cc1	Nrf2 ARE act 14µM, Nrf2 inh 21µM
Cn1nc(C(F)(F)F)c(C#N)c1N1CCN(c2ccc(F)cc2)CC1	Nrf2 inh 12µM
CCn1nnc2c(N3CCCC3)ncnc21	none (no result: CCT chaperon mod, TCR activator, AT treatment, Nrf2 ARE act)
O=C(NCCc1ccccc1)c1cc(Sc2cccc(Cl)c2)nc2ccccc12	none (no result: CCT chaperon mod, TCR activator, AT treatment, Nrf2 inh)
CCc1ccc(OCCNC(=O)c2cc(SC)ccc2Cl)cc1	A549 tox inconclusive, Nrf2 inh 18µM
COc1ccccc1C(=O)NCC1CCN(c2ccc(S(=O)(=O)N3CCOCC3)cc2)CC1	A549 tox inconclusive, Nrf2 inh 23µM (no result: AT treatment)
O=C(O)[C@H]1CC=C[C@H]2CCN(Cc3ccc(Cl)c(Cl)c3)C(=O)[C@@H]12	none
CC(C)c1ccc(NC(=O)C(c2ccccc2)N2CCC3(CC2)OCCO3)cc1 (stereo not given)	Nrf2 inh 15µM (no result: AT treatment)
Cc1ccccc1NC(=O)/C(C#N)=C\c1ccsc1	Nrf2 ARE act 8.9µM, Nrf2 inh inconclusive
COc1ccc(C2c3ccc(O)cc3Oc3ncn(CCN4CCOCC4)c(=N)c32)cc1 (stereo not given)	none
CCOC(=O)c1ccc(Nc2c(-c3cccc(O)c3)nc3nc[nH]n23)cc1	none (no result: CCT chaperon mod, TCR activator, AT treatment, Nrf2 inh)
COc1ccc2[nH]c(=O)c(CNc3cc(C)ccc3C)cc2c1	A549 tox inconclusive, Nrf2 inh 18µM
COc1ccc(OC)c(S(=O)(=O)NCC(c2ccc(N(C)C)cc2)N2CCOCC2)c1 (stereo not given)	none (no result: CCT chaperon mod, TCR activator, AT treatment, Nrf2 inh)
C=CC[C@@H](CC(=O)N(CCO)Cc1ccccc1)C(=O)N[C@@H](COC(=O)[C@@H](CC=C)Cc1ccc(F)cc1)Cc1c[nH]c2ccccc12	A549 tox inconclusive, Nrf2 inh inconclusive
Cc1ccc(S(=O)(=O)n2cc(C=O)c3ccccc32)cc1	none
CC1Cc2ccccc2N1C(=O)CCn1cccn1 (stereo not given)	none
S=C1NC[C@H](c2ccccc2)N1CCCCC1CCCCC1	AT treatment 35.5µM
CCCCCCCCCCCCCCCC[n+]1ccc(/C=N/O)cc1	Nrf2 inh 16µM
Cc1ccc(-c2nnc(N3CCCCCC3)c3ccccc23)cc1	A549 tox inconclusive, Nrf2 inh 23.1µM
COC(=O)c1c(NC(NC(C)=O)C(Cl)(Cl)Cl)sc2c1CCCC2 (stereo not given)	Nrf2 inh 21µM (no result: AT treatment)
CSc1cccc(Nc2ccc(S(=O)(=O)N3CCOCC3)cc2[N+](=O)[O-])c1	Nrf2 inh 18µM (no result: TCR activator)
CC(C)Cn1c(=O)c2c(nc3n2CCCN3Cc2ccccc2)n(C)c1=O	Nrf2 inh 12µM
Cn1c2cc(C=O)sc2c2cnn(Cc3ccccc3F)c(=O)c21	none (no result: CCT chaperon mod, TCR activator, AT treatment, Nrf2 ARE act)
CCCCc1nn2c(=O)cc(COC(=O)c3ccc(NC(=O)c4ccccc4Cl)cc3)nc2s1	none (no result: CCT chaperon mod, TCR activator, AT treatment, Nrf2 inh)
Cc1ccc(CNC(=O)CCCCn2c(=O)c3ccccc3n(Cc3c(C)cc(C)cc3C)c2=O)cc1	none (no result: CCT chaperon mod, TCR activator, AT treatment)
N#Cc1c(NC(=O)C2CC(c3ccccc3Cl)=NO2)sc2c1CCC2 (stereo not given)	CCT chaperon mod -92
Cc1ccc(NS(=O)(=O)c2cc3c4c(cccc4c2)C(=O)NC3=O)cc1C	Nrf2 inh 15µM
Oc1ccc(CNc2ccc(C(F)(F)F)cc2F)c2cccnc12	none (no result: CCT chaperon mod, TCR activator, AT treatment, Nrf2 ARE act)
O=C1c2ccccc2C(=O)N1c1cc(=O)c2ccccc2[nH]1	none (no result: CCT chaperon mod, TCR activator, AT treatment, Nrf2 ARE act)
Cc1nn(-c2ccccn2)c2nc(-c3cccs3)cc(C(=O)NCc3ccco3)c12	Nrf2 inh inconclusive
COc1ccc(CCNc2nc(C)cc(=O)[nH]2)cc1OC	none (no result: TCR activator, AT treatment)
